# C diff growth: C. difficile growth inhibition | Clostridium difficile clinical isolate growth, OD600, 24 h; active compounds read low | growth activity, negative = inhibition, % at 16 µg/mL (by protocol) | 86,000 compounds, 0.25% hits;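 active means mean growth activity at or below -80% and every replicate also at or below -80%; inconclusive means mean at or below -80% but some replicate above -80%; inactive means mean growth activity above -80%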;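 further: 0% = DMSO wells and -100% = levofloxacin 16 µg/mL wells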
# Pf Dd2 growth: blocks growth of Plasmodium falciparum Dd2 parasites. AID 1159554. P. falciparum Dd2 growth, SYBR Green, 72 h; active compounds read low. activity change, % at 10 µM. 94,000 compounds, 2.3% hits; in the data active means activity change below about -80%; inconclusive means no clear call, values can overlap the other calls
# Numbers without * were called inactive; u = inconclusive; x = no result given. A selection: hits, their analogues and other compounds. The true share with any hit is near 2.4%.
SMILES,C diff growth,Pf Dd2 growth
C[C@@H]1CCCCO[C@@H](CN(C)S(C)(=O)=O)[C@@H](C)CN([C@H](C)CO)C(=O)c2cc(NC(=O)C3CCCCC3)ccc2O1,0.0,3.8
C[C@@H]1CCCCO[C@@H](CN(C)Cc2ccc(C(=O)O)cc2)[C@@H](C)CN([C@@H](C)CO)C(=O)c2cc(NC(=O)Cc3ccccc3)ccc2O1,1.3,-29.0
C[C@H]1CN([C@@H](C)CO)C(=O)c2c(c3ccccc3n2C)-c2ccccc2CO[C@@H]1CN(C)C(=O)Nc1ccc(-c2ccccc2)cc1,1.4,-89.3*
CC(C)(C)[S@](=O)N1Cc2cc(C(=O)N[C@H]3CCN(Cc4ccccc4)C3)nc(-c3cccc(-c4ccncc4)c3)c2[C@@H]1CCO,-6.5,-78.2
C[C@@H]1CN([C@H](C)CO)C(=O)c2cccc(NC(=O)c3ccc(-c4nccs4)cc3)c2O[C@@H]1CN(C)Cc1ccc(C(=O)Nc2ccccc2N)cc1,1.2,-90.9*
COc1ccc2c3c(n(C)c2c1)[C@H](CO)N(C)CC31CN(C(=O)Nc2cccc(F)c2)C1,2.4,-20.2
C[C@H](CO)N1C[C@H](C)[C@H](CN(C)S(=O)(=O)c2ccc(F)cc2)OCc2ccccc2-c2c(n(C)c3ccccc23)C1=O,x,-87.4*
COc1ccccc1S(=O)(=O)N[C@H]1CC[C@@H](CCNC(=O)C2CCCC2)O[C@@H]1CO,-2.2,-4.9
CCC(=O)N[C@H]1CC[C@@H](CCNC(=O)Nc2ccc(C(F)(F)F)cc2)O[C@H]1CO,x,-28.3
CCC(=O)N(C)C[C@H]1Oc2cc(-c3ccc(OC)cc3)ccc2S(=O)(=O)N([C@H](C)CO)C[C@@H]1C,2.0,-35.7
COc1ccc2c3c([nH]c2c1)[C@H](CO)N(C(=O)c1cccc(F)c1)CC31CCN(C(=O)c2ccccc2)CC1,-10.2,-38.7
C[C@@H]1CN([C@@H](C)CO)C(=O)c2cc(NC(=O)Nc3ccccc3)ccc2O[C@@H](C)CCCCO[C@H]1CN(C)Cc1ccccc1,x,-66.6
CC(C)C#Cc1cnc2c(c1)C(=O)N([C@H](C)CO)C[C@H](C)[C@H](CN(C)C(=O)c1cccnc1)O2,0.7,41.3
COc1ccc(S(=O)(=O)Nc2ccc3c(c2)C(=O)N([C@H](C)CO)C[C@@H](C)[C@H](CN(C)Cc2ccncc2)O3)cc1,5.4,2.0
Cc1ccccc1-c1cnc2c(c1)C(=O)N([C@@H](C)CO)C[C@H](C)[C@@H](CN(C)C(=O)CC1CC1)O2,x,4.4
C[C@H](CO)N1C[C@H](C)[C@@H](CN(C)C(=O)Nc2ccc(C(F)(F)F)cc2)Oc2ccc(NC(=O)Nc3ccccc3)cc2CC1=O,14.8,-64.2
C[C@H]1CCCCO[C@@H](CN(C)S(=O)(=O)c2ccccc2)[C@@H](C)CN([C@@H](C)CO)C(=O)c2cc(NC(=O)Nc3ccc(C(F)(F)F)cc3)ccc2O1,-7.2,-82.7*
C[C@@H]1CN([C@@H](C)CO)C(=O)c2c(c3ccccc3n2C)-c2ccccc2CO[C@H]1CN(C)Cc1ccc(Cl)c(Cl)c1,4.0,-91.1*
COc1ccccc1S(=O)(=O)N[C@@H]1CC[C@@H](CC(=O)NCc2cccc(F)c2)O[C@H]1CO,x,-25.5
COc1ccc(NC(=O)Nc2ccc3c(c2)CC(=O)N([C@@H](C)CO)C[C@@H](C)[C@H](CN(C)Cc2ccncc2)O3)cc1,-5.4,-1.4
COc1cccc(NC(=O)N[C@H]2CC[C@H](CC(=O)Nc3ccc(-c4ccccc4)cc3)O[C@@H]2CO)c1,x,-6.8
C[C@@H]1CN([C@@H](C)CO)C(=O)c2c(c3ccccc3n2C)-c2ccccc2CO[C@@H]1CN(C)C(=O)c1cc(Cl)cc(Cl)c1,-3.7,-87.4*
COc1ccccc1NC(=O)N1C[C@@H]2N[C@H](C1)C2c1ccc(-c2cccc(C#N)c2)cc1 (some centres not stated),3.2,-15.2
C[C@@H]1CCCCO[C@@H](CN(C)Cc2ccc(Cl)c(Cl)c2)[C@H](C)CN([C@@H](C)CO)C(=O)c2cc(NC(=O)Nc3cccc4ccccc34)ccc2O1,-1.9,-48.2
C[C@@H]1CCCCO[C@H](CN(C)Cc2ccc(Cl)c(Cl)c2)[C@@H](C)CN([C@@H](C)CO)C(=O)c2cc(NC(=O)Nc3cccc4ccccc34)ccc2O1,-12.5,-90.5*
SMILES,C diff growth,Pf Dd2 growth
C[C@@H]1CN([C@H](C)CO)C(=O)c2cccc(NC(=O)CCCCCC(=O)Nc3ccccc3N)c2O[C@H]1CN(C)Cc1ccc(-c2ccccc2)cc1,-2.3,-91.5*
COc1ccc(NC(=O)Nc2cccc3c2O[C@H](CN(C)Cc2ccc(C(=O)Nc4ccccc4N)cc2)[C@@H](C)CN([C@@H](C)CO)C3=O)cc1,-1.1,-88.2*
C[C@H](CO)N1C[C@H](C)[C@H](CN(C)C(=O)Nc2ccc(C(F)(F)F)cc2)Oc2c(NC(=O)Nc3ccc4c(c3)OCO4)cccc2C1=O,5.2,-20.8
C[C@@H]1CN([C@H](C)CO)S(=O)(=O)c2ccc(C#CC(C)(C)O)cc2O[C@H]1CN(C)Cc1ccc(-c2ccccc2)cc1,14.6,-84.0*
COc1ccc2c3c([nH]c2c1)[C@H](CO)N(Cc1ccncc1)CC31CCN(Cc2ccc(-c3ccccn3)cc2)CC1,-1.3,-89.0*
C[C@@H]1CN([C@@H](C)CO)C(=O)c2cc(C#CC3CC3)cnc2O[C@@H]1CN(C)C(=O)C1CCCCC1,x,-19.1
CC(C)C#Cc1ccc2c(c1)O[C@H](CN(C)Cc1ccncc1)[C@@H](C)CN([C@@H](C)CO)S2(=O)=O,7.5,-65.3
OC[C@@H]1[C@H](c2ccc(-c3ccc(F)cc3)cc2)[C@H](CNC2CCCC2)N1CCC(F)(F)F,23.1,-89.0*
OC[C@@H]1Nc2ccc(C#Cc3cccc(F)c3)cc2[C@@H]2NCC[C@H]12,-97.6*,-90.8*
COC(=O)[C@@H]1[C@@H](CO)[C@@H]2Cn3c(ccc(-c4ccccc4F)c3=O)[C@@H]2N1C(=O)c1cnccn1,-4.3,12.8
C[C@@H]1CCCCO[C@@H](CN(C)Cc2ccc(Cl)c(Cl)c2)[C@@H](C)CN([C@H](C)CO)C(=O)c2cc(NC(=O)c3ccncc3)ccc2O1,15.4,-18.2
Cc1ccccc1S(=O)(=O)N[C@H]1CC[C@H](CCNS(=O)(=O)c2cccc(F)c2)O[C@H]1CO,-3.0,-8.3
C[C@@H]1CN([C@H](C)CO)C(=O)Cc2cc(NC(=O)Nc3ccc(C(F)(F)F)cc3)ccc2O[C@@H]1CN(C)Cc1ccc(C(=O)Nc2ccccc2N)cc1,23.1,-14.4
C[C@@H]1CCCCO[C@@H](CN(C)Cc2ccccc2)[C@H](C)CN([C@H](C)CO)C(=O)c2cc(NC(=O)CCC(F)(F)F)ccc2O1,0.7,-43.6
CC(C)C(=O)Nc1ccc2c(c1)C(=O)N(C)[C@@H]1CC[C@H](CC(=O)Nc3ccccc3)O[C@H]1CO2,12.4,0.5
N#C[C@H]1[C@H](c2ccc(C#CC3CCCCC3)cc2)[C@H](CO)N1C(=O)Nc1ccc(F)cc1,53.2,-25.8
C[C@H](CO)N1C[C@H](C)[C@H](CN(C)S(=O)(=O)c2ccccc2)Oc2ncc(Br)cc2C1=O,-2.1,19.2
C[C@@H]1CCCCO[C@H](CN(C)C(=O)Nc2ccccc2)[C@H](C)CN([C@H](C)CO)C(=O)c2cc(NC(=O)Nc3ccc(F)cc3)ccc2O1,x,-85.4*
C[C@H]1CN([C@@H](C)CO)S(=O)(=O)c2ccc(C#Cc3ccccc3)cc2O[C@H]1CN(C)CC1CC1,16.7,-82.8*
C[C@H](CO)N1C[C@H](C)[C@H](CN(C)Cc2ccccc2)Oc2c(NC(=O)c3ccc(-c4nccs4)cc3)cccc2C1=O,-1.5,-12.0
O=C(C1CCCC1)N1CC(=O)N2[C@H](C1)[C@@H](c1ccc(C#CCc3ccccc3)cc1)[C@@H]2CO,-10.6,-89.0*

# Screens as filed in PubChem BioAssay.
